# In PubChem BioAssay (NCATS):
# Results filed as inconclusive are left out. Where a call stands in place of a potency, no number is given. Values without a mark were called inactive. Calls of active or inactive are those of the source. Calls follow the shape of the dose curve; as a rule, active = well fitted curve in the direction sought with a large enough effect; inconclusive = small, poorly fitted or top-dose-only effect, or another doubt; inactive = no such curve, though single readings can be large; an effect the other way counts as inactive or inconclusive.
# Tests used:
# [1] = target: Cellular tumor antigen p53 (Homo sapiens) (UniProt P04637); assay: Primary qHTS for small molecule compounds that upregulate eGFP-tagged delta133p53alpha (in N-terminal) cells. (AID 2060322); details: NCI-H358 eGFP-delta133p53alpha fluorescence, 24 h; activation: active compounds read high; also: nearly all actives have a fitted effect of over 75% in size; also: potency is read from the fitted curve at half-maximal effect
# Procedure, shortened: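 NCI-H358 cells pre-induced 24 h with 10 ng/ml doxycycline to express N-terminal eGFP-delta133p53alpha, then dosed 24 h at 37C without doxycycline; fixed, Hoechst-stained, GFP intensity by laser scanning cytometry, normalized to DMSO (0%) and 57.5 uM 5-azacytidine (100%).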
# [2] = target: Aldehyde dehydrogenase, mitochondrial (Homo sapiens) (UniProt P05091); assay: qHTS for Inhibitors of the Aldehyde Dehydrogenase Family (ALDH2) Primary screen (AID 2061308); details: ALDH2 enzyme inhibition qHTS, 1536-well; series mostly up to 56 µM; also: nearly all actives have a fitted effect of over 55% in size
# [3] = target: Retinaldehyde dehydrogenase 3 (Homo sapiens) (UniProt P47895); assay: qHTS for Inhibitors of the Aldehyde Dehydrogenase Family (ALDH1A3) Primary screen (AID 2061315); details: ALDH inhibition qHTS; series mostly up to 56 µM
# Cellular tumor antigen p53 (Homo sapiens), sequence (P04637 whole entry, looked up): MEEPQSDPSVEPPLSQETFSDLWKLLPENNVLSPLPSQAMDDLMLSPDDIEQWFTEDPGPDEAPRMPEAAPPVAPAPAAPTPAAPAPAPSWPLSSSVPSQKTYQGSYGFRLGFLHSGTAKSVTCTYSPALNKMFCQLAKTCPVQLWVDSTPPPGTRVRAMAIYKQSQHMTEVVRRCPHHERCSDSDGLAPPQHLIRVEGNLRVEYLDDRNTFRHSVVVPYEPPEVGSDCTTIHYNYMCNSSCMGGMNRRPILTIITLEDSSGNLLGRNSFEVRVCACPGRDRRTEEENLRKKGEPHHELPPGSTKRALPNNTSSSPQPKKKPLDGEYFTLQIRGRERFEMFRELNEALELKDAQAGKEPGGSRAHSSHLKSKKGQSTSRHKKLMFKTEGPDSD
SMILES,Potency [1],Potency [2],Potency [3],activation [1]
C=C1C(=O)OC2/C=C(\C)CC/C=C(\C)CC(OC(C)=O)C12 (configuration not stated),26.9 µM (active),inactive,inactive,–
CC(C)C1NC(=O)C2CCCN2C1=O (configuration not stated),–,inactive,inactive,8.93%
COc1ccc2c(c1)C[C@H](C(=O)Nc1ccc(-c3cn[nH]c3)cc1OCCN(C)C)CO2,–,inactive,inactive,-0.893%
COc1c(C(O)CC(C)C)ccc2c1C(=O)OCc1cc(C)cc(O)c1O2 (configuration not stated),–,inactive,inactive,-2.68%
CCC(C)C(=O)O[C@H]1[C@@H](OC(=O)c2ccoc2)C[C@](C)(O)[C@]23OC(C)(C)[C@H](C[C@H](OC(=O)c4ccoc4)[C@]12COC(C)=O)[C@H]3OC(C)=O (some centres not stated),–,inactive,inactive,17.6%
OC[C@H]1O[C@@H](OCCc2ccc(O)cc2)[C@H](O)[C@@H](O)[C@@H]1O,–,inactive,inactive,-13.7%
CC1(C)CCC2(C(=O)OC3OC(CO)C(O)C(O)C3O)CCC3(C)C(=CCC4C5(C)CCC(OC6OC(C(=O)O)C(OC7OC(CO)C(O)C(O)C7O)C(OC7OC(CO)C(O)C(O)C7O)C6O)C(C)(C)C5CCC43C)C2C1 (configuration not stated),–,inactive,inactive,-5.34%
CC(=O)NC(CCC(=O)O)C(=O)NCCc1ccc(O)cc1 (configuration not stated),–,inactive,inactive,-14.5%
O=C(NCc1ccc(OC(F)(F)F)cc1)C1c2c(F)cccc2C(=O)N1CCc1ccccn1 (configuration not stated),–,inactive,inactive,11.6%
C[C@@H]1CCC2C(C)(C)[C@H](O)CC[C@]2(C)[C@@]12Cc1c(O)cc3c(c1O2)CN([C@@H](CCC(=O)O)C(=O)O)C3=O (some centres not stated),–,inactive,inactive,-9.16%
C=CC1C(OC2OC(CO)C(O)C(O)C2O)OC=C(C(=O)OC)C1CC(=O)OCC1C(C)C(O)CC1C(CO)COC(=O)CC1C(C(=O)O)=COC(OC2OC(CO)C(O)C(O)C2O)/C1=C\C (configuration not stated),–,inactive,inactive,-16%
O=C(NCc1ccccc1-c1ccccc1C(=O)NCCc1ccccn1)OCc1ccccc1,–,inactive,inactive,1%
CN1c2ccccc2C(=O)N2CCC3c4ccccc4NC3C21 (configuration not stated),1.66 µM (active),inactive,inactive,–
C=C1C(=O)O[C@@H]2C=C(COC(C)=O)CC/C=C(\CO)CC[C@@H]12,–,inactive,inactive,3.82%
C=C1[C@@H]2CC[C@@]3(C)[C@H](c4ccoc4)OC(=O)C[C@]13O[C@H]1CC(=O)C(C)(C)[C@H](C(O)C(=O)OC)[C@]12C (some centres not stated),–,inactive,inactive,8.04%
O=C(CCCCc1ccc2ccccc2c1)C(F)(F)F,–,inactive,inactive,4.33%
O=C1NC(Cc2ccc(O)cc2)C(=O)N2CCCC12 (configuration not stated),–,inactive,inactive,-19.8%
CC/C=C\[C@H](O)[C@H](O)C1=C(C)C(=O)[C@]2(O1)C(=O)N[C@@](OC)(C(=O)c1ccccc1)[C@@H]2O,–,inactive,inactive,-6.87%
CC(=O)O[C@@H]1[C@@H](O)[C@H](C)O[C@@H](O[C@H]2[C@@H]3C=CO[C@@H](O[C@@H]4O[C@H](CO)[C@@H](O)[C@H](O)[C@H]4O)[C@@H]3[C@@]3(CO)O[C@@H]23)[C@@H]1OC(=O)/C=C/c1ccccc1,–,inactive,inactive,4.58%
N[C@H]1C[C@H]1c1ccc(-c2cccc(O)c2)cc1,–,inactive,inactive,1.67%
CC(=O)O[C@H]1C[C@@H](O)C(C)(C)C2C[C@@H](OC(C)=O)[C@@]3(C)C4=CCC(C(CO)CC(O)C5OC5(C)C)[C@]4(C)CCC3[C@]21C (some centres not stated),–,inactive,inactive,-9.16%
CC1(C)CC[C@]2(C(=O)O[C@@H]3O[C@H](CO)[C@@H](O)[C@H](O)[C@H]3O)CC[C@]3(C)C(=CCC4[C@@]5(C)C[C@@H](O)[C@H](O)[C@@](C)(CO)C5[C@H](O)C[C@]43C)C2[C@@H]1O (some centres not stated),–,inactive,inactive,-5.34%
O=C1NC2CCCCN2C12CCN(CCCN1c3ccccc3CCc3ccc(Cl)cc31)CC2 (configuration not stated),13.5 µM (active),inactive,inactive,–
C=C1CC[C@@H]2[C@](C)(CO)[C@H](O)CC[C@@]2(C)[C@@H]1C/C=C1/C(=O)OCC1O (some centres not stated),23.9 µM (active),inactive,inactive,–
